This is one part of the list. How many sequences the whole screen found active is unknown.
Target: furin, P09958
Assay: furin cleavage Z-score vs untreated control; higher = more cleavage, active = 3.5 or more, inactive = 1 or less, 8 variable residues between constant flanks
In short: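 Furin cleavage was scored on 8-mer peptides joined to a cDNA oligonucleotide and bound to magnetic beads at the N-terminus. Digestion with purified furin (1:10 enzyme:substrate, 0.01 ml, 50 mM HEPES pH 7.5, CaCl2, NaCl) lasted 7.5, 15 or 30 min. Freed DNA was tagged with adapters by PCR, sequenced and counted; the cleavage Z-score is the lowess-adjusted log count versus furin-free reactions, scaled by median absolute deviation.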

Chain of furin, P09958 (P09958 whole entry): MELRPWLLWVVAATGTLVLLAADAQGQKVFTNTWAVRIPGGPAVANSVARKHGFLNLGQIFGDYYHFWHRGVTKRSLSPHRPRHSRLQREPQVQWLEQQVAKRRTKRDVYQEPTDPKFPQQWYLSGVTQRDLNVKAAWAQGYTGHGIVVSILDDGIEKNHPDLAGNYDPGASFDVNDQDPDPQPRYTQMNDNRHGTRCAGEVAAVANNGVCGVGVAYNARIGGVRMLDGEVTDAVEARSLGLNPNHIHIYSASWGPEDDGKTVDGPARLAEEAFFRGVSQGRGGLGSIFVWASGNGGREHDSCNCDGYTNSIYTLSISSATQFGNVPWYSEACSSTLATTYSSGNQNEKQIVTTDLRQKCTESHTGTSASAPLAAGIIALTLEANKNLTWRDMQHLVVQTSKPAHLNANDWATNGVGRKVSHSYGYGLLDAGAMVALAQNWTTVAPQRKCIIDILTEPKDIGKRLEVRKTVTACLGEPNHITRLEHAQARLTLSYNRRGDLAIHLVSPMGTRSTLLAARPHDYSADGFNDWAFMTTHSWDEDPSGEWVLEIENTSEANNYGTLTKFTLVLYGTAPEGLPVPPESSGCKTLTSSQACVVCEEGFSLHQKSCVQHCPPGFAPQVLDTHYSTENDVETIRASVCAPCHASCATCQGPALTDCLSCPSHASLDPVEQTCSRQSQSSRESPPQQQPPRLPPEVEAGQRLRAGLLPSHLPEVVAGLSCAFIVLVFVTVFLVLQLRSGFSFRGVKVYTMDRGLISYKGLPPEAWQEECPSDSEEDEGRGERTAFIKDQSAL

Sequence | furin cleavage Z-score (7.5 min) | furin cleavage Z-score (15 min) | furin cleavage Z-score (30 min)
CACYIKARAAAGNASASA [HC1518] | -1.15 (inactive) | -2.21 (inactive) | -1.87 (inactive)
CALETTMRSPAGNASASA [HC761] | -0.168 (inactive) | -1 (inactive) | -1.96 (inactive)
CACDECHSTDAGNASASA [HC818] | 0.0668 (inactive) | -0.316 (inactive) | -1.36 (inactive)
CAVVCCSMSSAGNASASA [HC2097] | -1.16 (inactive) | -0.774 (inactive) | -1.81 (inactive)
CASLDPTFTIAGNASASA [HC893] | -1.06 (inactive) | -1.75 (inactive) | -1.02 (inactive)
CAMDARTDRSAGNASASA [FS-1375] | 1.8 | -1.12 (inactive) | 0.78 (inactive)
CASPLRQNRSAGNASASA [FS-299] | 0.752 (inactive) | 0.557 (inactive) | 0.444 (inactive)
CAQLRRTTRSAGNASASA [FS-285] | 7.33 (active) | 6.26 (active) | 6.25 (active)
CASPARETRSAGNASASA [FS-627] | 5.25 (active) | 8.43 (active) | 6.33 (active)
CAEYVTSTWVAGNASASA [HC2169] | 0.357 (inactive) | 0.186 (inactive) | -1.53 (inactive)
CAAGAAIGSVAGNASASA [HC1078] | -1.21 (inactive) | 0.457 (inactive) | -0.822 (inactive)
CAEVVTSHWVAGNASASA [HC2215] | -1.58 (inactive) | -0.204 (inactive) | 0.171 (inactive)
CAVRARLLARAGNASASA [HC1624] | -2.8 (inactive) | -0.431 (inactive) | -0.318 (inactive)
CAAAGRRLARAGNASASA [HC1253] | 4.08 (active) | 4.81 (active) | 4.86 (active)
CADPTTPLARAGNASASA [HC1564] | -0.242 (inactive) | -3 (inactive) | -1.34 (inactive)
CAVDCCSMSYAGNASASA [HC2011] | 0.752 (inactive) | -0.617 (inactive) | 0.379 (inactive)
CAMHIRRKRIAGNASASA [FS-1235] | 8.17 (active) | 9.27 (active) | 7.92 (active)
CARCRRNKRIAGNASASA [FS-1649] | 4.5 (active) | 6.14 (active) | 4.22 (active)
CALILRSKRYAGNASASA [FS-1024] | 9.69 (active) | 10.5 (active) | 10.3 (active)
CAFKNRSCRIAGNASASA [FS-768] | -0.201 (inactive) | 0.864 (inactive) | 0.865 (inactive)
CAARIRVKRYAGNASASA [FS-8] | 8.19 (active) | 7 (active) | 8.58 (active)
CALAERRVRIAGNASASA [FS-265] | 0.222 (inactive) | 0.166 (inactive) | -2.18 (inactive)

Sequence | furin cleavage Z-score (7.5 min) | furin cleavage Z-score (15 min) | furin cleavage Z-score (30 min)
CADFDSVIDCAGNASASA [HC884] | -0.725 (inactive) | -1.64 (inactive) | -0.179 (inactive)
CAEVYCHRPSAGNASASA [HC2349] | -0.918 (inactive) | 0.00682 (inactive) | -0.904 (inactive)
CAAEECSQHLAGNASASA [HC1663] | 0.467 (inactive) | 0.000249 (inactive) | 1.4
CAFHIRRKRYAGNASASA [FS-651] | 11.7 (active) | 12.5 (active) | 10.9 (active)
CANHVSPTHYAGNASASA [HC1124] | -0.962 (inactive) | 0.0646 (inactive) | -0.575 (inactive)
CASRHRVTRYAGNASASA [FS-1489] | 9.37 (active) | 11.3 (active) | 10.7 (active)
CASRGENCGYAGNASASA [HC1505] | 1.28 | -1.03 (inactive) | -0.54 (inactive)
CAAICGKYLFAGNASASA [HC1630] | 1.25 | -1.22 (inactive) | -0.719 (inactive)
CALTHPVTKYAGNASASA [HC979] | -1.06 (inactive) | 1.08 | 1.75
CAAICRRKRYAGNASASA [FS-396] | 11.5 (active) | 13.2 (active) | 11.3 (active)
CAFHIRRKRYAGNASASA [FU9] | 11 (active) | 12.5 (active) | 11.3 (active)
CANFISGIQYAGNASASA [HC1044] | -0.934 (inactive) | -0.739 (inactive) | -0.721 (inactive)
CAANVRRKRYAGNASASA [FS-643] | 12.5 (active) | 13.8 (active) | 11.3 (active)
CAKMIGGHYVAGNASASA [HC624] | -0.495 (inactive) | -0.0648 (inactive) | -0.0572 (inactive)
CACGSVFLVGAGNASASA [HC301] | -1.62 (inactive) | -1.91 (inactive) | -1.35 (inactive)
CAEVVTSTWIAGNASASA [HC2244] | 0.57 (inactive) | 0.293 (inactive) | 0.802 (inactive)
CAEQPCHRPSAGNASASA [HC2342] | -1.24 (inactive) | 2.02 | -0.236 (inactive)
CAEREISVPAAGNASASA [HC1293] | -0.452 (inactive) | -1.55 (inactive) | -0.526 (inactive)
CAGQLDLSGWAGNASASA [HC1642] | -0.176 (inactive) | 0.869 (inactive) | 0.13 (inactive)
CARRRRNKRYAGNASASA [FS-1403] | 12.8 (active) | 14.4 (active) | 10.6 (active)
CALRRRRKRYAGNASASA [FS-944] | 11.8 (active) | 14.5 (active) | 10.2 (active)
CAEETTPCSGAGNASASA [HC1972] | -1.3 (inactive) | -1.71 (inactive) | -0.823 (inactive)

— the supplement of paper PMC3545927
